Assay outcomes: PubChem, several laboratories
This is a sample that favours compounds with a hit; in the whole collection about 0.84% have one here.
Redox H2O2 prof: compounds producing H2O2 with reducing agent – biochemical, NIH compound library profiling, artefact control for MLSCN library redox annotation, primary screen; DTT-dependent redox cycling H2O2, phenol red/HRP absorbance; 100% = 100 µM peroxide control, 0% = buffer; activation, % at 10 µM; hit rate 0.03% among 200,000;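 active means activation of at least 50% relative to the plate's high and low controls in the primary single-dose screen; inactive means activation below 50%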;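 further: compound incubated with DTT at 0.8 mM final as the reducing agent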
p97 inhibitor: inhibitors of human p97 ATPase; recombinant p97 ATPase, Kinase-Glo ATP luminescence, 3 h; inhibition, % at 8 µM; hit rate 0.42% among 220,000; AID 1481; in the data active means inhibition above about 15%;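 further: 0% = DMSO vehicle and 100% = wells lacking enzyme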
S1P3 antagonist: blocks the human S1P3 receptor; Q99500; CHO S1P3 NFAT-BLA reporter, FRET fluorescence, antagonist mode; inhibition, % at 4.98 µM; hit rate 0.27% among 170,000; AID 485;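 active means inhibition above the plate cutoff, the mean inhibition of test wells on that plate plus 3 SD, cut at about 28% in these data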;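 further: cells challenged with S1P at its EC80 of 0.8 µM; blue over green emission ratio from cleaved BLA substrate after 4 h stimulation; 0% = S1P-stimulated wells and 100% = unstimulated DMSO-only wells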
Target sequence (Q99500 whole entry, looked up): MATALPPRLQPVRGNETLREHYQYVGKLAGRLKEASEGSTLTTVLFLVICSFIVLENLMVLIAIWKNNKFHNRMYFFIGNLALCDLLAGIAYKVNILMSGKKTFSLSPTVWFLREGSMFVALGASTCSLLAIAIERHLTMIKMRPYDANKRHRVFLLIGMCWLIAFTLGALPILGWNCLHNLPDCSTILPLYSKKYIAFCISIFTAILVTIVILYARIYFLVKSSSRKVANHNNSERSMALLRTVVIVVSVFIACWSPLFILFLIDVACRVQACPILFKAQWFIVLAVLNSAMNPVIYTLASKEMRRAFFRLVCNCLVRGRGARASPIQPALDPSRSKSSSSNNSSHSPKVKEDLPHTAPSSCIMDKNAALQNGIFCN
G6PDH counter-1: counter-screen for G6PDH assay hits: L. mesenteroides G6PDH inhibition; inhibition, % at 5 µM; Purified L. mesenteroides G6PDH, diaphorase/resazurin coupled fluorescence, 45 min; AID 1020; hit rate 0.12% among 200,000; in the data active means inhibition above about 50%
TbHK1 inh: blocks Trypanosoma brucei hexokinase 1 activity; recombinant TbHK1, G6PDH-coupled NADH A340; inhibition, % at 10 µM; hit rate 0.11% among 220,000;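 active means inhibition of 50% or more in the single-dose primary screen; inactive means inhibition below 50%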
G6PDH counter-2: inhibits Leuconostoc G6PDH, counter-screen for TbHK1 inhibitors | shares compounds with TbHK1 inh | inhibition, % at 10 µM | hit rate 7% among 210 | purified G6PDH, NADH absorbance, 1 h;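 active means at least 50% inhibition in the glucose-6-phosphate dehydrogenase coupled counterscreen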
TbHK1 confirm: confirmation of Trypanosoma brucei hexokinase 1 inhibitors; shares compounds with TbHK1 inh; recombinant TbHK1, G6PDH-coupled NADH A340 absorbance; inhibition, % at 10 µM; hit rate 10% among 210;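 active means inhibition of at least 50% in both of the two screening runs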;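 further: 0% and 100% set by the maximum and minimum signal control wells on each plate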
* hit, by the source's call; · = no result given.

SMILES	Redox H2O2 prof	p97 inhibitor	S1P3 antagonist	G6PDH counter-1	TbHK1 inh	G6PDH counter-2	TbHK1 confirm
COc1ccccc1NC(=O)c1ccc(NC(=O)COC(=O)C2CC2C)cc1 (configuration not stated)	-1	-5	-10	-4	9	·	·
COc1ccc(-c2nc(C3CCCCC3)no2)cc1OC	1	2	-46	-4	64*	-12	-5
Cc1ccc(NC(=O)C(=O)NNC(=O)c2ccccc2C)cc1Cl	2	4	·	8	-7	·	·
Cn1c(SCc2cccc(F)c2)nnc1-c1ccccn1	2	-4	-21	-2	55*	-8	-2
CCOc1ccc(N2CC(=O)N/C2=N\c2nc(C)cc(C)n2)cc1	0	5	19	3	69*	-9	-8
COc1cccc2c(=O)c(C(=O)NCc3cccs3)c[nH]c12	-3	-2	17	8	53*	-13	-22
Cc1ccc(CNC(=O)c2ccccc2NS(C)(=O)=O)cc1	2	-2	0	-20	-10	·	·
COc1ccc(C2SCC(=O)N2CCc2ccc(OC)c(OC)c2)cc1 (configuration not stated)	0	-6	-17	5	4	·	·
CCOC(=O)c1c(C)c(C(=O)NCc2cccnc2)c(C)n1C	2	4	-15	-1	63*	-2	1
CCn1c(SCC(=O)N2CCCc3ccccc32)nnc1-c1c[nH]c2ccccc12	1	2	-12	2	2	·	·
COc1cc(-c2nnn(CC(=O)NC3CCS(=O)(=O)C3)n2)ccc1OCc1ccccc1 (configuration not stated)	0	-7	-12	3	66*	-38	1
CC1CCC(NC(=O)c2ccc(CS(=O)(=O)Cc3ccccc3F)o2)CC1 (configuration not stated)	-5	4	-11	6	61*	-4	7
COc1ccc(NC(=S)Nc2cccc3cnccc23)cc1	1	2	-5	30	-8	·	·
C/C(Cl)=C/Cn1c(=O)c2c(nc(Br)n2Cc2ccccc2)n(C)c1=O	2	1	38	22	58*	-5	4
CCC(C)COC(=O)C(C#N)c1nc2ccccc2nc1N1CCCCC1 (configuration not stated)	-1	0	12	8	56*	-12	18
COc1ccc(CNC2=CC(=O)CC(C)(C)C2)cc1	-1	2	20	11	57*	-2	-3
FC(F)(F)Oc1ccc(Nc2nc3ccccc3o2)cc1	1	-4	24	3	-1	·	·
C/C(=C/CCC(C)[C@H]1CC[C@@]2(C)C3=C(CC[C@]12C)[C@@]1(C)CCC(=O)C(C)(C)[C@@H]1CC3)C(=O)O (some centres not stated)	0	-4	-16	15	67*	-42	86*
O=C(CSc1nnc(COc2ccccc2)o1)NCCc1ccccc1	-1	1	-20	-7	73*	-9	-22
Cc1nn(C)c(C)c1C(=O)NN	-4	1	·	-2	54*	-2	2
O=C(CN1C(=O)C2C3CCC(C3)C2C1=O)N1CCN(Cc2ccccc2)CC1 (configuration not stated)	0	-2	-18	9	-8	·	·
O=c1[nH]c2ccccc2c2nc3ccccn3c12	-2	4	-38	-2	2	·	·
O=S1(=O)N=C(Nc2ccc(N3CCOCC3)c(Cl)c2)c2ccccc21	-1	1	2	3	-12	·	·
Cn1c(SCc2cccc(Br)c2)nnc1-c1ccccn1	·	0	4	·	3	·	·
Cc1ccc(C(O)c2cccnc2)o1 (configuration not stated)	2	0	-23	2	-7	·	·
SMILES	Redox H2O2 prof	p97 inhibitor	S1P3 antagonist	G6PDH counter-1	TbHK1 inh	G6PDH counter-2	TbHK1 confirm
CCC(=O)Nc1c(S(=O)(=O)c2ccc(C)cc2)c2nc3ccccc3nc2n1C(C)c1ccccc1 (configuration not stated)	0	-6	-29	-2	-11	·	·
CCC1SC(CC)C(=O)N(CC(=O)NCc2ccc(F)cc2)C1=O (configuration not stated)	-1	-1	-24	7	0	·	·
CCCCOc1ccc(C(=O)NNC(=S)NC(=O)CC)cc1	0	10	-2	-14	58*	-19	-9
CC(=O)C1C(c2ccc(F)cc2)NC(=O)NC1(O)C(F)(F)F (configuration not stated)	1	-1	42	3	51*	-6	3
Clc1ccc2nc(N3CCNCC3)nc(-c3ccccc3)c2c1	2	1	·	3	12	·	·
Cc1ccc(S(=O)(=O)Nc2nccs2)cc1[N+](=O)[O-]	-1	2	-1	14	-4	·	·
Cn1c(=O)[nH]c(=O)c2c1nc(N1CCCCC1)n2CCOc1ccccc1	0	-8	16	-2	55*	4	2
O=C(Nc1ccc2c(c1)OCO2)C1CCCN(S(=O)(=O)c2cccs2)C1 (configuration not stated)	-2	-1	11	14	55*	2	-5
Cc1ccc2[nH]c(-c3ccccc3)c(CN3CCN(C)CC3)c(=O)c2c1	0	0	·	6	-23	·	·
COc1ccc(C(=O)Nc2cc(Cl)ccc2C(=O)O)cc1	-1	7	0	-1	53*	-20	65*
O=C(NCCc1ccccc1)C(=O)NCC(c1ccco1)N1CCOCC1 (configuration not stated)	-2	-3	1	1	8	·	·
CCN(CC)c1ccc(/C=N/NC(=O)c2cc(C)nc3ccccc23)cc1	·	-4	14	·	-35	·	·
Cc1ccccc1N=Nc1ccc(O)c2ncccc12	0	1	8	4	64*	-4	-8
COc1ccc2nc(N3C(=O)/C(=C/c4ccc(Cl)cc4)NC3=S)sc2c1	0	-1	1	5	50*	-108	-23
CCCCCCn1c(N2CCN(c3cccc(Cl)c3)CC2)nc2c1c(=O)[nH]c(=O)n2C	1	1	9	-2	59*	-50	14
CCN1/C(=C/c2ccc3cc(C)ccc3[n+]2C)Sc2ccc3sccc3c21	-1	9	-1	-1	41	·	·
Cc1occc1-c1nnc(SCC(=O)N2CCOCC2)n1CCc1ccccc1	0	0	-13	-20	54*	-10	-2
Cc1cnn(-c2nc(-c3ccccc3)cc(-c3ccccc3)n2)c1	-1	-8	-5	10	3	·	·
CC(C)(C)NC(=O)c1cc(C(C)(C)C)c(O)c(C(C)(C)C)c1	0	0	-1	4	35	·	·
O=[N+]([O-])c1ccccc1-c1ccc(/C=N/n2cnnc2)o1	-8	2	·	8	-34	·	·
